Here are results for eight compounds from PubChem BioAssay (EPA / NIEHS).

In test [1] the target is human RAR-related Orphan Receptor gamma (RORg), RORC (gene 6097) (UniProt P51449). The test is described as follows: ATG_RORg_TRANS: Attagene TRANS-FACTORIAL HepG2 Assay for human RAR-related Orphan Receptor gamma (RORg) (AID 2283011; active = hit-call score of the fitted dose curve at least 0.9, where 1 is the maximum). The method in brief: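 Chimeric RORg-Gal4 transactivation in transfected HepG2; 24 h exposure; RT-PCR/capillary electrophoresis readout of reporter mRNA, DMSO baseline.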
human RAR-related Orphan Receptor gamma (RORg), RORC (gene 6097), sequence (P51449 whole entry, looked up, the tested form may be a part): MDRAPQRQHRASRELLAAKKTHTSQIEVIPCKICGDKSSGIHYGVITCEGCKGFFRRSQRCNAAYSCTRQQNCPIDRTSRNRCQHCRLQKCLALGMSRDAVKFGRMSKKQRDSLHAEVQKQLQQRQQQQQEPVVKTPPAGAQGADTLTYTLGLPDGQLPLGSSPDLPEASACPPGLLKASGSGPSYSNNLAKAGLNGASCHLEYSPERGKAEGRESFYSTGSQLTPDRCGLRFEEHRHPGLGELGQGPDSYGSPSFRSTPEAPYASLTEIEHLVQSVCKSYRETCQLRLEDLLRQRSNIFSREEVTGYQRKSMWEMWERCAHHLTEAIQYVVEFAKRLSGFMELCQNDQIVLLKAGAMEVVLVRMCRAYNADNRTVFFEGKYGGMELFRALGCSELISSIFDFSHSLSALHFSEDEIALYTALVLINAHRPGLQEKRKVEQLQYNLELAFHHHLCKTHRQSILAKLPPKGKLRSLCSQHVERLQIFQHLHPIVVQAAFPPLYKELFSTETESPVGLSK

In test [2] the target is Retinoic acid receptor RXR-alpha (Homo sapiens) (UniProt P19793). The test is described as follows: ATG_RXRa_TRANS: Attagene TRANS-FACTORIAL HepG2 Assay for human Retinoid X Receptor alpha (RXRa) (AID 2283012; active = hit-call score of the fitted dose curve at least 0.9, where 1 is the maximum). The method in brief: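 Transient transfection of human HepG2 with multiple GAL4-UAS reporter constructs; 24 h compound exposure; total RNA isolated, reverse-transcribed, PCR-amplified, 6-FAM labelled, HpaI-cut, resolved by capillary electrophoresis. Positive-direction fit versus DMSO.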
Retinoic acid receptor RXR-alpha (Homo sapiens), sequence (P19793 whole entry, looked up, the tested form may be a part): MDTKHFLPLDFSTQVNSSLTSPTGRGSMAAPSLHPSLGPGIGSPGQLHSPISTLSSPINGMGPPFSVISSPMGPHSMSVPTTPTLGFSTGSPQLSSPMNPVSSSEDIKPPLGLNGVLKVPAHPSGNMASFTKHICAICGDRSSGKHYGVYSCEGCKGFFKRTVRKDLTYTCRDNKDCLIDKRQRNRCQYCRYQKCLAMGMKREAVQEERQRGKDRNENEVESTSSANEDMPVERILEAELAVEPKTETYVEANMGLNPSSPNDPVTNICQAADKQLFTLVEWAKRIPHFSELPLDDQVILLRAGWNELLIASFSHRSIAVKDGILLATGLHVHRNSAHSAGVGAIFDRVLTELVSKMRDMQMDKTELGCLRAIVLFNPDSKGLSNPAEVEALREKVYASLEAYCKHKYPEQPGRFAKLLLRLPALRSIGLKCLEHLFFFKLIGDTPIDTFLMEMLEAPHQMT

Read-out in test [3]: E-selectin (Homo sapiens) (UniProt P16581)
Kind of test: BSK_3C_Eselectin: BioMAP Diversity Plus: 3C Assay for Eselectin Biomarker Activity (AID 2283015).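 For outcome: cell surface E-selectin protein quantified by ELISA 24 h after dosing.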 The conditions noted are these: primary human endothelial cells (HUVEC); actives raise or lower the signal. The gist of the method:
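Endpoint derived by bidirectional fitting against DMSO vehicle; signal is ELISA-detected E-selectin from primary HUVEC at 24 h post-dosing, with parallel SRB staining (0.1% SRB, 560 nm) flagging cytotoxicity.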

Read-out in test [4]: Interleukin-1 alpha (IL1a), IL1A (gene 3552)
The test is described as follows: BSK_BE3C_IL1a: BioMAP Diversity Plus: BE3C Assay for Interleukin-1 alpha (IL1a) Biomarker Activity (AID 2283016). Particulars: primary human bronchial epithelial cells; actives raise or lower the signal. The gist of the method: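 BE3C primary human bronchial epithelium; cpd 24 h; IL-1a by ELISA; bidirectional fit vs DMSO; parallel SRB (0.1% SRB, 10% TCA fix, 560 nm) for cytotoxicity.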

Read-out in test [5]: Monocyte Chemoattractant Protein-1 (MCP1), CCL2 (gene 6347)
The test is described as follows: BSK_4H_MCP1: BioMAP Diversity Plus: 4H Assay for Monocyte Chemoattractant Protein-1 (MCP1) Biomarker Activity (AID 2283018). The conditions noted are these: primary human endothelial cells (HUVEC); actives raise or lower the signal. The method in brief: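 ELISA read-out of MCP-1 from human vascular endothelial primary cells taken at 24 hours after compound exposure. Activity was fitted in both directions relative to DMSO, which served as negative control.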

Read-out in test [6]: Human Leukocyte Antigen - DR isotype (HLADR), HLA-DRA (gene 3122)
Kind of test: BSK_3C_HLADR: BioMAP Diversity Plus: 3C Assay for Human Leukocyte Antigen - DR isotype (HLADR) Biomarker Activity (AID 2283019).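 For outcome: ELISA of cell-surface HLA-DR on HUVEC 24 h after dosing.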 The conditions noted are these: primary human endothelial cells (HUVEC); actives raise or lower the signal. The method in brief:
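Compound added to primary HUVEC cultures, 24 h incubation, then HLA-DR determined by ELISA; endpoint derived by bidirectional fitting relative to DMSO negative control.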

Read-out in test [7]: Interleukin-8 (IL8), CXCL8 (gene 3576)
Kind of test: BSK_3C_IL8: BioMAP Diversity Plus: 3C Assay for Interleukin-8 (IL8) Biomarker Activity (AID 2283020). Particulars: primary human endothelial cells (HUVEC); actives raise or lower the signal. The gist of the method: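 ELISA read-out of IL-8 from human umbilical vein endothelium, measured 24 h after chemical dosing. Activity is expressed relative to DMSO negative control, with both increases and decreases fitted.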

Read-out in test [8]: Monokine induced gamma interferon (MIG), CXCL9 (gene 4283)
Kind of test: BSK_3C_MIG: BioMAP Diversity Plus: 3C Assay for Monokine induced gamma interferon (MIG) Biomarker Activity (AID 2283021).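 For AC50: MIG protein level measured by immunoassay in the treated endothelial cultures.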 Particulars: primary human endothelial cells (HUVEC); actives raise or lower the signal. The gist of the method:
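Read-out is ELISA detection of MIG on human umbilical vein endothelial cells, taken 24 h after dosing. Gain or loss of signal was scored relative to DMSO controls using bidirectional curve fitting.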

Test [9] has as its target human Vitamin D Receptor (VDR), VDR (gene 7421) (UniProt P11473). Kind of test: ATG_VDR_TRANS: Attagene TRANS-FACTORIAL HepG2 Assay for human Vitamin D Receptor (VDR) (AID 2283022; active = hit-call score of the fitted dose curve at least 0.9, where 1 is the maximum). The gist of the method: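 Multiplexed TRANS reporter in HepG2; 24 h treatment; reporter mRNA by RT-PCR plus capillary electrophoresis; upregulation scored relative to DMSO.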
The nature of test [10]: BSK_3C_SRB: Viability Assessment in the BioMAP Diversity Plus: 3C Assay (AID 2283023).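 Note: fitted both ways against DMSO so a hit may be signal rise or drop.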 The conditions noted are these: primary human endothelial cells (HUVEC). The gist of the method:
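Overt cytotoxicity is gauged in parallel confluent HUVEC cultures by SRB total-protein staining at the time of biomarker measurement, 24 h after dosing. Gain or loss of signal is fitted versus DMSO.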

Read-out in test [11]: Matrix Metallopeptidase 1 (MMP1), MMP1 (gene 4312)
The test is described as follows: BSK_BE3C_MMP1: BioMAP Diversity Plus: BE3C Assay for Matrix Metallopeptidase 1 (MMP1) Biomarker Activity (AID 2283024). Particulars: primary human bronchial epithelial cells; actives raise or lower the signal. The gist of the method:
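Human bronchial epithelial cells (BE3C system) exposed to compound for 24 h; MMP1 then quantified by ELISA. Activity was fitted in both directions relative to DMSO.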

A short description of test [12]: BSK_3C_Vis: BioMAP Diversity Plus: 3C Assay for Morphology Visualization (AID 2283025).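 For AC50: light microscopy image of cell morphology used as background control.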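 Note: fitted both ways so gain or loss versus DMSO counts.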 Particulars: primary human endothelial cells (HUVEC). The gist of the method: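 Chemicals were added to primary human umbilical vein endothelium, cells were incubated 24 h, and morphology was then visualized by light microscopy. Gain or loss of signal was fitted bidirectionally relative to DMSO.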

Read-out in test [13]: Pselectin, SELP (gene 6403)
The test is described as follows: BSK_4H_Pselectin: BioMAP Diversity Plus: 4H Assay for Pselectin Biomarker Activity (AID 2283026). Particulars: primary human endothelial cells (HUVEC); actives raise or lower the signal. The method in brief:
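ELISA read-out of P-selectin on human umbilical vein endothelium after 24 h of dosing. Values derive from bidirectional fitting relative to DMSO. Parallel SRB protein staining flagged overt cytotoxicity.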

Test [14] in a line: BSK_4H_SRB: Viability Assessment in the BioMAP Diversity Plus: 4H Assay (AID 2283027).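 For AC50: curves fitted both ways versus DMSO so AC50 may be loss or gain.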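 Note: cells exposed to compound for 24 h before staining.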 The conditions noted are these: primary human endothelial cells (HUVEC). The method in brief:
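Human umbilical vein endothelial cells were dosed with chemical and, after 24 h, fixed with 10% TCA, stained with 0.1% sulforhodamine B, and read at 560 nm to give total protein as a cytotoxicity measure. Bidirectional fitting relative to DMSO control.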

Test [15] in a line: BSK_BE3C_SRB: Viability Assessment in the BioMAP Diversity Plus: BE3C Assay (AID 2283028). Particulars: primary human bronchial epithelial cells. The method in brief: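 SRB total-protein staining (0.1%, after TCA fixation) of chemically dosed human bronchial epithelial primary cells at 24 h; DMSO serves as the negative control for bidirectional curve fitting.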
Read-out in test [16]: Thrombomodulin, THBD (gene 7056)
Kind of test: BSK_3C_Thrombomodulin: BioMAP Diversity Plus: 3C Assay for Thrombomodulin Biomarker Activity (AID 2283029). The conditions noted are these: primary human endothelial cells (HUVEC); actives raise or lower the signal. The gist of the method:
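Read-out is ELISA of thrombomodulin on human umbilical vein endothelium 24 h after chemical dosing. Gain or loss of signal is scored relative to DMSO. Overt cytotoxicity is checked in parallel cultures by sulforhodamine B staining.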

Read-out in test [17]: Urokinase-type plasminogen activator receptor (uPAR), PLAUR (gene 5329)
The test is described as follows: BSK_4H_uPAR: BioMAP Diversity Plus: 4H Assay for Urokinase-type plasminogen activator receptor (uPAR) Biomarker Activity (AID 2283030). The conditions noted are these: primary human endothelial cells (HUVEC); actives raise or lower the signal. The gist of the method:
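Endpoint derived via bidirectional curve fitting against DMSO baseline; readout was ELISA detection of uPAR on umbilical vein endothelial cells at 24 h post-treatment, with SRB-stained parallel cultures assessing cytotoxicity.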

Test [18] concerns the target human Retinoid X Receptor beta (RXRb), RXRB (gene 6257) (UniProt P28702). Kind of test: ATG_RXRb_TRANS: Attagene TRANS-FACTORIAL HepG2 Assay for human Retinoid X Receptor beta (RXRb) (AID 2283013; active = hit-call score of the fitted dose curve at least 0.9, where 1 is the maximum). The gist of the method:
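Transfect HepG2 with GAL4-UAS multi-reporter constructs (chimeric NR-Gal4, TRANS format); dose compound 24 h; isolate RNA, RT-PCR, FAM primer extension, HpaI digest; quantify by capillary electrophoresis; positive direction vs DMSO.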

The target of test [19] is human Thyroid Receptor alpha (THRa1), THRA (gene 7067) (UniProt P10827). Kind of test: ATG_THRa1_TRANS: Attagene TRANS-FACTORIAL HepG2 Assay for human Thyroid Receptor alpha (THRa1) (AID 2283014; active = hit-call score of the fitted dose curve at least 0.9, where 1 is the maximum). The gist of the method:
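Measured here is mRNA from a GAL4-UAS reporter in transfected HepG2 cells carrying a Gal4-fused receptor, 24 h post-dose. DMSO served as negative control and baseline.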

As usually defined, the AC50 is the concentration giving half of the maximal activity seen.

Records with an inconclusive call do not appear. More than one record can exist for a structure, and the calls need not agree. Calls of active or inactive are those of the source. Rule for the calls, unless noted: active = hit-call score of the fitted dose curve at least 0.9, where 1 is the maximum; inactive = score below 0.9.

E-selectin (Homo sapiens), sequence (P16581 whole entry, looked up): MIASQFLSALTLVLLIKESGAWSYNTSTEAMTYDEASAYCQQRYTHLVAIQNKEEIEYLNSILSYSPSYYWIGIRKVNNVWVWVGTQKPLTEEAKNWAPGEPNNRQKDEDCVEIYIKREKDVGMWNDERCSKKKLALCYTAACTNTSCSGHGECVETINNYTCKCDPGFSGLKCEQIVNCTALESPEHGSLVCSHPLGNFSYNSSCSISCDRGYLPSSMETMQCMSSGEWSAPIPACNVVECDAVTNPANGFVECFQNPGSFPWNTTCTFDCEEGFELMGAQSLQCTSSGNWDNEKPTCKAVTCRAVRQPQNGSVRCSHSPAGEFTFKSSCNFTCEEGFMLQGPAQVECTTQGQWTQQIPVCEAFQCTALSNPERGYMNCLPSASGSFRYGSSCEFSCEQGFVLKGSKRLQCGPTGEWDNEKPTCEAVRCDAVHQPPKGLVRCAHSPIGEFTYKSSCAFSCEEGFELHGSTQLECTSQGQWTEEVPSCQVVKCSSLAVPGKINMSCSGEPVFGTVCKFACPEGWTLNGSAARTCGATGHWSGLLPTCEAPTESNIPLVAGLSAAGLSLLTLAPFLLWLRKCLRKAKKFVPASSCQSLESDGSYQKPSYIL
human Vitamin D Receptor (VDR), VDR (gene 7421), sequence (P11473 whole entry, looked up): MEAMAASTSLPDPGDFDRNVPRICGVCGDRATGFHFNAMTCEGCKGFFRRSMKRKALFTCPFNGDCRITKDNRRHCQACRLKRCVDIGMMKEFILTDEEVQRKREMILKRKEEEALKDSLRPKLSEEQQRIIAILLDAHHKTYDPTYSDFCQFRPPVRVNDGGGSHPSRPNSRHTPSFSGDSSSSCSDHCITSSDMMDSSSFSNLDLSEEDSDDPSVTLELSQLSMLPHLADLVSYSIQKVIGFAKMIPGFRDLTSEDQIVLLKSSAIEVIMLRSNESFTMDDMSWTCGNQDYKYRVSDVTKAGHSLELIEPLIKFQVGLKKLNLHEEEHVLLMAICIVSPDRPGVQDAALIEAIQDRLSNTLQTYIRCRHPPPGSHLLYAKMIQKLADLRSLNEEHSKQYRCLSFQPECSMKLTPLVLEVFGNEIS
human Retinoid X Receptor beta (RXRb), RXRB (gene 6257), sequence (P28702 whole entry, looked up, the tested form may be a part): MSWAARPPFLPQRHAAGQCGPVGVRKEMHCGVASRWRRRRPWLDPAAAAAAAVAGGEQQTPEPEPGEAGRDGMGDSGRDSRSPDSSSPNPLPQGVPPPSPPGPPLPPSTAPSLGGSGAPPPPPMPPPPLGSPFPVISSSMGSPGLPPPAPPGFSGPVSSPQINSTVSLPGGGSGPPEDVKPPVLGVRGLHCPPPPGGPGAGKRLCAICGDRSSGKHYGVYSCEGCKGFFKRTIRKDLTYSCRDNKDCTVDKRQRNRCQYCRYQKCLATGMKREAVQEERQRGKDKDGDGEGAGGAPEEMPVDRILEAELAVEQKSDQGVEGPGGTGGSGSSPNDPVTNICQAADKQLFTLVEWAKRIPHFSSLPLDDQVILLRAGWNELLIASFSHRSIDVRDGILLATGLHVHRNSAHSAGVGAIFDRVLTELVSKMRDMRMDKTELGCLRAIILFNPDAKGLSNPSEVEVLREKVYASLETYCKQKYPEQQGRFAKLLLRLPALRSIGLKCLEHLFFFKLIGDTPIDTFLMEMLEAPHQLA
human Thyroid Receptor alpha (THRa1), THRA (gene 7067), sequence (P10827 whole entry, looked up, the tested form may be a part): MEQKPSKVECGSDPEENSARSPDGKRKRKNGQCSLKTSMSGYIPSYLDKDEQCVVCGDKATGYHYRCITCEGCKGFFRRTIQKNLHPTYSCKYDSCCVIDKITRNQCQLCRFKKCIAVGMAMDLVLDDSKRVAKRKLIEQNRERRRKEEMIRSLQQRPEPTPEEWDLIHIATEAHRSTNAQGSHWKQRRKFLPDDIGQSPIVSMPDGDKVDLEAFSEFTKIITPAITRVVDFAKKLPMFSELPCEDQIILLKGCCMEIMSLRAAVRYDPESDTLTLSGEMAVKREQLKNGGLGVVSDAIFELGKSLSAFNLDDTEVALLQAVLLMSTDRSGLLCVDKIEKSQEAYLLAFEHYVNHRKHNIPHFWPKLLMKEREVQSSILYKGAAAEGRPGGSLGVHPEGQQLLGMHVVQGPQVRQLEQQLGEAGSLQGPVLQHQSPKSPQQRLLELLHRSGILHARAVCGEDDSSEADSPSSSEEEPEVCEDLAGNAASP

`CCCCCCOC(=O)CC(CC(=O)OCCCCCC)(OC(=O)CCC)C(=O)OCCCCCC`: the compound was classed as inactive in [1], in test [2], in test [3], in [4], in test [5] and in [6]. Besides, the result in test [7], in [8], in [9], in [10], in test [11] and in [12] was inactive. The outcome in test [13], in test [14], in [15], in test [16] and in [17] was inactive.

On to `c1ccc2c(c1)-c1cccc3c1c-2cc1ccccc13`, for which the outcome in test [2], in test [18], in test [4], in test [5], in [6] and in test [7] was inactive. Besides, the result in test [8], in test [9], in test [10], in test [12], in test [13] and in test [14] was inactive. The outcome in test [15], in test [16] and in test [17] was inactive. The concentration at half-maximal activity (AC50) in test [18] was 19.8 µM (active); in test [11], 0.661 µM (active).

On to `COCc1nnc(-c2ccc[n+]([O-])c2)n1-c1c(Cl)c(Cl)cc2[nH]c(=O)c(=O)[nH]c12`, for which the call in test [1], in test [2], in [3], in [4], in test [5] and in test [6] was inactive. Also, the result in test [7], in test [8], in [10], in test [11], in test [12] and in test [13] was inactive. The outcome in test [14], in [15], in [16] and in test [17] was inactive.

As for `O=C(O)c1ccc2c(c1)nc(C(=O)NC1CCN(C3CC3)CC1)n2Cc1cc(-c2ccc(Cl)s2)on1`, the compound was classed as inactive in test [1], in test [4], in test [5], in test [7], in [8] and in test [10]. Moreover, the outcome in [11], in test [12], in [14], in test [15] and in test [16] was inactive. In addition, the AC50 in [6] was 1.6 µM (active); in test [13], 0.952 µM (active); in test [17], 0.0541 µM (active).

For the compound `O=S(=O)(O)CCC(F)(F)C(F)(F)C(F)(F)C(F)(F)C(F)(F)C(F)(F)F`, the compound was classed as inactive in test [1], in test [19], in test [4], in test [5], in test [6] and in test [7]. Also, the outcome in [8], in [9], in [10], in [11], in [13] and in test [14] was inactive. Also, the outcome in test [15], in test [16] and in test [17] was inactive. In addition, in [11], the half-maximal activity concentration (AC50) is 45.5 µM (active).

Take `Cn1c(=O)c2[nH]cnc2n(C)c1=O`: the outcome in test [1], in test [2], in [4], in [5], in [6] and in test [7] was inactive. The result in test [8], in test [10], in test [11], in [12], in [13] and in test [14] was inactive. For the same compound, the outcome in [15], in [16] and in [17] was inactive.

As to `c1ccc2ncccc2c1`, the outcome in test [1], in [2], in test [3], in test [4], in [5] and in test [6] was inactive. Besides, the outcome in [7], in [8], in [10], in test [11], in test [12] and in test [13] was inactive. Further, the result in [14], in [15], in [16] and in [17] was inactive.

As for `CCc1ccc(O)c(C(C)(C)C)c1`, the AC50 in test [2] is 39.9 µM (active); in test [18], 8.8 µM (active); in test [3], 33.3 µM (active); in test [5], 25 µM (active); in [6] it was 30.9 µM (active); in [7], 30.4 µM (active). For the same compound, the half-maximal activity concentration (AC50) in test [8] was 36 µM (active); in test [10], 31.2 µM (active); in [12], 39.3 µM (active); in test [13] it was 32 µM (active); in [14] it was 32.8 µM (active); in [17] it was 36.7 µM (active). Besides, the outcome in [19], in test [4], in test [11], in [15] and in test [16] was inactive.
